NPR1 antag – antagonists of human natriuretic peptide receptor Npr1; Potency, µM (top dose mostly 46.3 µM), without a hit: at the top dose activity change, negative = inhibition, actives largely listed as inhibitors; HEK293 hNpr1 GloSensor cGMP, ANP-stimulated luminescence; 76,000 compounds, 1.6% hits; AID 1347048; P16066; calls by dose curve; further: nearly all actives have a fitted effect of over 60% in size
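HEK293 cells stably expressing human Npr1 and cGMP GloSensor pGS-40F, loaded 2 h with 2% GloSensor reagent, given compound 30 min at room temperature. Luminescence read before and 20 min after 0.1 nM hNppA.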
Luciferase inh – inhibitors of firefly (Photinus pyralis) luciferase; P08659; purified P. pyralis luciferase, luminescence, biochemical; Potency, µM (top dose mostly 115 µM), hits mostly inhibitors; 76,000 compounds, 2.5% hits; AID 1347043; further: nearly all actives have a fitted effect of over 65% in size
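Inhibitors were tested against purified firefly luciferase in a biochemical, low-substrate format (both substrates at 10uM) and luminescence measured with a CCD imager.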
GPT2 inh – inhibitors of human GPT2 alanine aminotransferase | Recombinant GPT2, coupled pyruvate oxidase/HRP Amplex Red fluorescence | Potency, µM (series often up to 57.7 µM), inactives show at the highest dose activity change, negative = inhibition, usual class: inhibitors | 100,000 compounds, 0.25% hits; further: nearly all actives have a fitted effect of over 60% in size
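Inhibition is scored from Amplex Red fluorescence generated when pyruvate oxidase and HRP act on pyruvate released by GPT2. Reactions contain 10ng/uL enzyme, 250uM a-KG and 2mM L-alanine and run 30 min at room temperature.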
3T3 cytotox – NIH 3T3 cell cytotoxicity | NIH 3T3 viability, CellTiter-Glo ATP luminescence, 48-72 h | Potency, µM (highest dose often 96.7 µM), for inactives: at the top dose activity change, negative = cytotoxicity, most hits filed as inhibitors | 94,000 compounds, 4.3% hits | AID 1345082; further: nearly all actives have a fitted effect of over 55% in size
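First NIH 3T3 cells are plated at 400 cells/well; next compound is pinned in; then plates incubate 48 or 72 hr at 37 °C; finally CellTiter-Glo is added and luminescence read after 10 min.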
HEK cytotox – kills HEK 293 cells; Potency, µM (titrated, usually from 115 µM), without a hit: at the top dose activity change, negative = cytotoxicity, usual class: inhibitors; HEK 293 viability, ATP luminescence (CellTiter-Glo), 48-72 h; 94,000 compounds, 6.6% hits; further: nearly all actives have a fitted effect of over 60% in size
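Cytotoxicity was scored by loss of ATP-coupled luminescence (CellTiter-Glo) in HEK 293 cells. Compound treatment ran 48 or 72 hr at 37 degree Celsius, 5% CO2, 95% humidity.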
* = called active by the depositor; [ ] = dose if it differs, or a comment. The list is not random: actives were taken first. Their share in the collection is about 10%. Unless noted, the call rests on the fitted dose curve; in most records, active means well fitted curve in the direction sought with a large enough effect; inconclusive means small, poorly fitted or top-dose-only effect, or another doubt; inactive means no such curve, though single readings can be large; an effect the other way counts as inactive or inconclusive. On the % scale 0 is the no-effect control and ±100 the full control effect; potency means the concentration at half of the fitted maximal effect.

Results for CCOc1ccc(-c2nc(C3CC(=O)N(Cc4ccccc4OC)C3)no2)cc1 (centres undefined) ?
NPR1 antag: -13%; Luciferase inh: inactive; GPT2 inh: inactive; 3T3 cytotox: 22µM*; HEK cytotox: 45µM*

Results for Cc1ccc(C)c(NC(=O)C2CCN(C(=O)c3ncn4c3COC(c3ccc(F)cc3)C4)CC2)c1 (centres undefined) ?
NPR1 antag: -17%; Luciferase inh: 28µM*; GPT2 inh: -5%; 3T3 cytotox: -19%; HEK cytotox: -14%

What do the screens show for `O=C(NCc1cccc(Cl)c1)C1CCN(C(=O)c2ncn3c2COC(c2ccccc2)C3)CC1` (centres undefined)?
NPR1 antag: -14%; Luciferase inh: 20µM*; GPT2 inh: inactive; 3T3 cytotox: -19%; HEK cytotox: 1%

How did CCCS(=O)(=O)N1CCC2(CC1)NCCc1c2[nH]c2ccccc12 do in these assays?
NPR1 antag: -7%; Luciferase inh: inactive; GPT2 inh: 1%; 3T3 cytotox: -26%; HEK cytotox: -29%

What do the screens show for `Cc1ncc2c(c1CNC(=O)c1ccc3c(c1)OCO3)CCN(C(=O)CC1NC(=O)c3ccccc31)C2` (centres undefined)?
NPR1 antag: 1%; Luciferase inh: inactive; GPT2 inh: -15%; 3T3 cytotox: inactive; HEK cytotox: 13%

Results for O=C(Cc1ccc(F)cc1)NC1CCN(c2nccc(Nc3ccccc3F)n2)CC1 ?
GPT2 inh: -2%; 3T3 cytotox: inconclusive; HEK cytotox: inconclusive

How did Cc1ccccc1N1CCCN(Cc2cccc(CCN)c2)CC1 do in these assays?
NPR1 antag: -4%; Luciferase inh: inactive; GPT2 inh: inconclusive; 3T3 cytotox: inconclusive; HEK cytotox: 28µM*

How did O=C(COc1ccccc1)N[C@H]1CO[C@H]2[C@@H]1OC[C@@H]2Nc1nccc(-c2ccco2)n1 do in these assays?
NPR1 antag: -1%[70.6 µM]; Luciferase inh: inactive; GPT2 inh: -3%[88.5 µM]; 3T3 cytotox: 89µM*; HEK cytotox: inconclusive

What do the screens show for `COCCN1Cc2nc(-c3ccc(OC)c(F)c3)ccc2OCC1=O`?
NPR1 antag: 0%[70.6 µM]; Luciferase inh: inactive; GPT2 inh: inactive; 3T3 cytotox: inconclusive; HEK cytotox: -23%[172 µM]

What do the screens show for `Cc1cccc(C2CN(C)CCc3c2cc(O)c(O)c3Cl)c1` (centres undefined)?
GPT2 inh: 7.1µM*

Results for O=C(NCCOc1cccnc1)c1cn(Cc2cccc(C(F)(F)F)c2)nn1 ?
NPR1 antag: -1%; Luciferase inh: inactive; GPT2 inh: -11%; 3T3 cytotox: inconclusive; HEK cytotox: 28µM*

Results for COCCn1cc2c3c(cccc31)CN(C(=O)CCCc1ccccc1)CC2 ?
NPR1 antag: -29%; Luciferase inh: inactive; GPT2 inh: inactive; 3T3 cytotox: inconclusive; HEK cytotox: inconclusive

Results for COc1ccc(Nc2ccnc(N3CCCC(C(=O)NCC(F)F)C3)n2)cc1 (centres undefined) ?
GPT2 inh: -8%; 3T3 cytotox: inconclusive; HEK cytotox: inconclusive

What do the screens show for `O=C(Nc1cc(F)c(F)c(F)c1)N1CCC(N2CC3CC(C2)[C@H]2CCCC(=O)N2C3)CC1` (some centres undefined)?
NPR1 antag: 1%; Luciferase inh: inactive; GPT2 inh: 3%; 3T3 cytotox: -1%; HEK cytotox: 1%

What do the screens show for `Fc1ccccc1OCC1CCCN(c2nccc(-c3cccnc3)n2)C1` (centres undefined)?
NPR1 antag: -1%; Luciferase inh: inactive; GPT2 inh: inconclusive; 3T3 cytotox: 79µM*; HEK cytotox: inconclusive

What do the screens show for `Cc1ccc(-c2ccccc2CN)cc1Cl`?
GPT2 inh: inactive; 3T3 cytotox: 35µM*; HEK cytotox: 35µM*

How did CC(C)CNC(=O)c1cc(-c2ccc(F)cc2)c2nncn2n1 do in these assays?
GPT2 inh: inactive; 3T3 cytotox: 45µM*; HEK cytotox: inconclusive

Results for Cn1cnc(C(=O)N2CCC(Cc3ccc(C(=O)N4CCOCC4)cc3)CC2)c1 ?
NPR1 antag: 3%; Luciferase inh: inactive; GPT2 inh: inactive; 3T3 cytotox: -15%; HEK cytotox: 3%

What do the screens show for `O=C(c1ccccc1Cl)N1CCN(CCn2nc3n(c2=O)CCCC3)CC1`?
3T3 cytotox: inactive; HEK cytotox: inactive

How did Fc1ccc(C(c2ccc(F)cc2)N2CCN(CC=Cc3ccccc3)CC2)cc1 do in these assays?
GPT2 inh: 4.3µM*

What do the screens show for `COc1ccc(S(=O)(=O)N2CC(=O)N(CC3CC3)C3(CCCCC3)C2)cc1`?
GPT2 inh: 1%; 3T3 cytotox: 35µM*; HEK cytotox: inconclusive

Results for Cc1ccccc1CN1Cc2nc(Nc3ccccc3)ccc2OCC1=O ?
NPR1 antag: -21%[70.6 µM]; Luciferase inh: inactive; GPT2 inh: inactive; 3T3 cytotox: inconclusive; HEK cytotox: 71µM*

What do the screens show for `c1ccc(CC2=NOC3(CCN(Cc4c[nH]c5ccccc45)CC3)C2)cc1`?
GPT2 inh: -7%; 3T3 cytotox: 32µM*; HEK cytotox: 50µM*

How did COc1ccc(C2Cn3nnc(-c4noc(/C=C/c5ccco5)n4)c3CO2)cc1 (centres undefined) do in these assays?
NPR1 antag: 11%; Luciferase inh: inactive; GPT2 inh: 0%; 3T3 cytotox: -19%; HEK cytotox: 3%

Results for COc1ccc(CN2CC3(CCN(C(=O)c4ccc(OC)c(F)c4)CC3)C2=O)cc1 ?
NPR1 antag: 1%; Luciferase inh: inactive; GPT2 inh: -2%; 3T3 cytotox: -25%; HEK cytotox: -23%

How did CCNC(=O)Nc1ccc2ncc(Nc3ccc(C)cc3)nc2n1 do in these assays?
GPT2 inh: 2%

How did Cc1ccc(-c2nc(C)c(C(=O)Nc3ccc4c(c3)C(=O)N3CCC[C@H]3C(=O)N4)s2)cc1 do in these assays?
NPR1 antag: -7%; Luciferase inh: 28µM*; GPT2 inh: 1%; 3T3 cytotox: -11%; HEK cytotox: inconclusive

Results for Clc1ccc(-c2cnc([C@@H]3COCCN3CC3CC3)[nH]2)s1 ?
NPR1 antag: -5%[70.6 µM]; Luciferase inh: inactive; GPT2 inh: 2%[88.5 µM]; 3T3 cytotox: inconclusive; HEK cytotox: 89µM*

How did O=C(C1CCCN1c1nccc(Nc2ccccc2F)n1)N1CCN(c2ncccn2)CC1 (centres undefined) do in these assays?
GPT2 inh: inactive; 3T3 cytotox: inactive; HEK cytotox: -13%
